# Measured values reported in PubChem BioAssay (Tox21).
# Unmarked numbers belong to inactive results. A call without a number means that no potency is given here. Calls of active or inactive are those of the source. Unless noted, the call rests on the fitted dose curve; in most records, active means well fitted curve in the direction sought with a large enough effect in the repeat runs; inconclusive means weak or mixed curves; inactive means no such curve, though single readings can be large; an effect the other way counts as inactive or inconclusive.
# What was measured:
# [1] = qHTS assay to identify small molecule antagonists of the glucocorticoid receptor (GR) signaling pathway - cell viability counter screen (AID 720693); further: nearly all actives have a fitted effect of over 55% in size
# [2] = qHTS assay for identifying genotoxic compounds that show differential cytotoxicity against isogenic chicken DT40 cell lines with known DNA damage response pathways - Rev3 mutant cell line (AID 743014); further: nearly all actives have a fitted effect of over 55% in size; further: potency means the concentration at half of the fitted maximal effect
# [3] = qHTS assay for identifying genotoxic compounds that show differential cytotoxicity against isogenic chicken DT40 cell lines with known DNA damage response pathways - Rad54/Ku70 mutant cell line (AID 743015); further: nearly all actives have a fitted effect of over 60% in size; further: potency means the concentration at half of the fitted maximal effect
# [4] = qHTS assay to identify small molecule antagonists of the androgen receptor (AR) signaling pathway - cell viability counter screen (AID 743033; further: nearly all actives have a fitted effect of over 45% in size; further: potency means the concentration at half of the fitted maximal effect)
# [5] = qHTS assay to identify small molecule antagonists of the androgen receptor (AR) signaling pathway using the MDA cell line - cell viability counter screen (AID 743041; further: nearly all actives have a fitted effect of over 45% in size; further: potency means the concentration at half of the fitted maximal effect)
# Summary of the method: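 MDA-kb2 AR-luc cells (MMTV-luciferase, AR/GR responsive) treated with compounds plus R1881 agonist for 16 h at 37C. CellTiter-Fluor added at 15.5 h; fluorescence read after 30 min in the same wells.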
# [6] = qHTS assay to identify small molecule antagonists of the thyroid receptor (TR) signaling pathway - cell viability counter screen (AID 743064); further: nearly all actives have a fitted effect of over 50% in size
# Summary of the method: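 Counter screen for cytotoxicity: compound plus T3 (1 nM final) on GH3.TRE-Luc cells, 23.5 h at 37 °C, then fluorescence viability readout with CellTiter-Fluor.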
# [7] = qHTS assay to identify small molecule antagonists of the thyroid receptor (TR) signaling pathway (AID 743065); further: nearly all actives have a fitted effect of over 55% in size; further: potency means the concentration at half of the fitted maximal effect
# Summary of the method: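 GH3.TRE-Luc rat pituitary cells (two TREs driving luciferase) were dosed with compound, then stimulated with 1 nM T3 (final) for 23.5 h at 37 C. ONE-Glo luminescence was the read-out, with CellTiter-Fluor fluorescence as the cytotoxicity counter-screen.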
# [8] = tested on: thyroid hormone receptor (rat, GH3 cells); experiment: qHTS assay to identify small molecule agonists of the thyroid receptor (TR) signaling pathway (AID 743066; calls by dose curve)
# [9] = biological target: Estrogen receptor (Homo sapiens) (UniProt P03372); experiment: qHTS assay to identify small molecule antagonists of the estrogen receptor alpha (ER-alpha) signaling pathway (AID 743069; active means well fitted curve in the direction sought with a large enough effect in the signal ratio in the repeat runs, not every such curve was filed as active; inconclusive means weak or mixed curves, or effect the other way; inactive means no such curve, though single readings can be large or run the other way; the % refers to the signal ratio)
# Summary of the method: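 HEK293 ER-alpha-UAS-bla GripTite cells, held overnight in 2% charcoal-stripped FBS, 5,000 cells/well, preincubated 4 h, then compound plus 17beta-estradiol for 18 h at 37C. Beta-lactamase read by LiveBLAzer B/G FRET substrate, 2 h at room temperature.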
# [10] = qHTS assay to identify small molecule antagonists of the estrogen receptor alpha (ER-alpha) signaling pathway - cell viability counter screen (AID 743074; calls by dose curve;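 further: HEK293 cells carrying ER-alpha-UAS-bla reporter stimulated with 17beta-estradiol; nearly all actives have a fitted effect of over 45% in size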; further: potency means the concentration at half of the fitted maximal effect)
# [11] = biological target: Estrogen receptor (Homo sapiens) (UniProt P03372); experiment: qHTS assay to identify small molecule agonists of the estrogen receptor alpha (ER-alpha) signaling pathway (AID 743075; calls by dose curve; further: potency means the concentration at half of the fitted maximal effect)
# [12] = biological target: Estrogen receptor (Homo sapiens) (UniProt P03372); experiment: qHTS assay to identify small molecule agonists of the estrogen receptor alpha (ER-alpha) signaling pathway using the BG1 cell line (AID 743079); conditions: BG1Luc4E2 cells, ERE-luciferase agonist, 22 h; activation: at 70.3 µM (top of the series); further: nearly all actives have a fitted effect of over 20% in size
# [13] = qHTS assay to identify small molecule antagonists of the estrogen receptor alpha (ER-alpha) signaling pathway using the BG1 cell line (AID 743080; calls by dose curve;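 further: BG1 cells stimulated with 17beta-estradiol alongside compound; nearly all actives have a fitted effect of over 25% in size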)
# Summary of the method: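 Readout is ONE-Glo luminescence, taken 30 min at room temperature after reagent addition, preceded by a CellTiter-Fluor viability read; BG1-Luc-4E2 cells had received compound and 17beta-estradiol for 21.5 h at 37 C.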
# [14] = qHTS assay to identify small molecule antagonists of the estrogen receptor alpha (ER-alpha) signaling pathway using the BG1 cell line - cell viability counter screen (AID 743081);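 further: compound given together with 17beta-estradiol as the ER stimulus; nearly all actives have a fitted effect of over 45% in size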
# Aromatase (Homo sapiens) = Aromatase (Homo sapiens) (UniProt P11511); experiment: qHTS assay to identify aromatase inhibitors (AID 743083); further: nearly all actives have a fitted effect of over 55% in size; further: potency means the concentration at half of the fitted maximal effect
# [15] = qHTS assay for identifying genotoxic compounds that show differential cytotoxicity against isogenic chicken DT40 cell lines with known DNA damage response pathways - wild type cell line (AID 743012); further: nearly all actives have a fitted effect of over 60% in size; further: potency means the concentration at half of the fitted maximal effect
# Summary of the method: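 Parental DNA repair-proficient DT40 cells, 300 per well, were pre-incubated ~0.5 h at 37 C/5% CO2, pin-dosed with compounds in DMSO, then incubated 40 h. Viability was read as CellTiter-Glo luminescence after 30 min at room temperature.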
# [16] = biological target: Androgen receptor (Homo sapiens) (UniProt P10275); experiment: qHTS assay to identify small molecule antagonists of the androgen receptor (AR) signaling pathway (AID 743035; active means well fitted inhibition curve with a large enough effect in the signal ratio in the repeat runs, not every such curve was filed as active; inconclusive means weak or mixed curves, or effect the other way; inactive means no such curve, though single readings can be large or run the other way; the % refers to the signal ratio; further: potency means the concentration at half of the fitted maximal effect)
# Summary of the method: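 HEK293 cells stably carrying a UAS-driven beta-lactamase reporter (AR-UAS-bla GripTite) were plated for 4 h at 37C, then given compound and the agonist R1881 and incubated 16 h. Reporter activity was read by LiveBLAzer B/G FRET fluorescence after 2 h at room temperature.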
# [17] = biological target: Androgen receptor (Homo sapiens) (UniProt P10275); experiment: qHTS assay to identify small molecule agonists of the androgen receptor (AR) signaling pathway (AID 743036; active means well fitted activation curve with a large enough effect in the signal ratio in the repeat runs, with a control signal flat, not every such curve was filed as active; inconclusive means weak or mixed curves, or effect the other way; inactive means no such curve, though single readings can be large or run the other way; the % refers to the signal ratio)
# Summary of the method: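 In this Tox21 qHTS, 2,000 HEK293 AR-bla cells per well were incubated with compounds for 16 h at 37C and 5% CO2. Fluorescence intensity was recorded 2 h after adding LiveBLAzer B/G FRET substrate at room temperature.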
# [18] = biological target: Androgen receptor (Homo sapiens) (UniProt P10275); experiment: qHTS assay to identify small molecule antagonists of the androgen receptor (AR) signaling pathway using the MDA cell line (AID 743042; further: nearly all actives have a fitted effect of over 55% in size)
# Summary of the method: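 MDA-kb2 breast carcinoma cells carrying MMTV-luciferase (AR/GR responsive) were co-treated with compounds and the agonist R1881 for 16 h at 37C. Inhibition read as ONE-Glo luminescence; CellTiter-Fluor fluorescence measured in parallel for cytotoxicity.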
# Sequence of Estrogen receptor (Homo sapiens) (P03372 whole entry, looked up): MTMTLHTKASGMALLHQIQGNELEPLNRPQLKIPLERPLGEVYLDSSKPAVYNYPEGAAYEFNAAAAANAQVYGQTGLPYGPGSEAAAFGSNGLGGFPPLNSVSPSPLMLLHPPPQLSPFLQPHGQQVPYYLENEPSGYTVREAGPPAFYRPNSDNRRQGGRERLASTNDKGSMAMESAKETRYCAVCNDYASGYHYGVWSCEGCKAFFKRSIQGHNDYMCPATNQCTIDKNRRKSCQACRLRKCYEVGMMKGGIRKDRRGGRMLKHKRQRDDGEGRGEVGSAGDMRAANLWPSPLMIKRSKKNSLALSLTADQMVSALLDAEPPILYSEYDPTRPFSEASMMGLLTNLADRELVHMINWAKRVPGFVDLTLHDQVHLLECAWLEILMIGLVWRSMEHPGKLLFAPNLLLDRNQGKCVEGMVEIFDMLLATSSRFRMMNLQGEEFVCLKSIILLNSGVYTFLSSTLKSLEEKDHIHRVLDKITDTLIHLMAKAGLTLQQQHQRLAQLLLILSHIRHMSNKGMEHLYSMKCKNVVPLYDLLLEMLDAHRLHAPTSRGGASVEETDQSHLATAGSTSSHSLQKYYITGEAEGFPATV
# Sequence of Aromatase (Homo sapiens) (P11511 whole entry, looked up): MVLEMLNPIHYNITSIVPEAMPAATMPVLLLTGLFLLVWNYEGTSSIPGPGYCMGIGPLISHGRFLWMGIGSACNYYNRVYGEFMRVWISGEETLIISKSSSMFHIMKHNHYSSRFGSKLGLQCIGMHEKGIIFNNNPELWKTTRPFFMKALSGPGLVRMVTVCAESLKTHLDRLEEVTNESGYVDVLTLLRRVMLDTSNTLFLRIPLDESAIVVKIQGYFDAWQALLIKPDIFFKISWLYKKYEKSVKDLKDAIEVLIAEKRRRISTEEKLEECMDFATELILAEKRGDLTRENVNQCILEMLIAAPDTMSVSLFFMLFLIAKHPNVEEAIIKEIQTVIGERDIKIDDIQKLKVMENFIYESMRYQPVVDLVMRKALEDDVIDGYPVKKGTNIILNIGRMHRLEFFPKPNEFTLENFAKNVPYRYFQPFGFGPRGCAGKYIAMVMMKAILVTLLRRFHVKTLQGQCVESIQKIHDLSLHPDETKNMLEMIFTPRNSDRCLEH
# Sequence of Androgen receptor (Homo sapiens) (P10275 whole entry, looked up): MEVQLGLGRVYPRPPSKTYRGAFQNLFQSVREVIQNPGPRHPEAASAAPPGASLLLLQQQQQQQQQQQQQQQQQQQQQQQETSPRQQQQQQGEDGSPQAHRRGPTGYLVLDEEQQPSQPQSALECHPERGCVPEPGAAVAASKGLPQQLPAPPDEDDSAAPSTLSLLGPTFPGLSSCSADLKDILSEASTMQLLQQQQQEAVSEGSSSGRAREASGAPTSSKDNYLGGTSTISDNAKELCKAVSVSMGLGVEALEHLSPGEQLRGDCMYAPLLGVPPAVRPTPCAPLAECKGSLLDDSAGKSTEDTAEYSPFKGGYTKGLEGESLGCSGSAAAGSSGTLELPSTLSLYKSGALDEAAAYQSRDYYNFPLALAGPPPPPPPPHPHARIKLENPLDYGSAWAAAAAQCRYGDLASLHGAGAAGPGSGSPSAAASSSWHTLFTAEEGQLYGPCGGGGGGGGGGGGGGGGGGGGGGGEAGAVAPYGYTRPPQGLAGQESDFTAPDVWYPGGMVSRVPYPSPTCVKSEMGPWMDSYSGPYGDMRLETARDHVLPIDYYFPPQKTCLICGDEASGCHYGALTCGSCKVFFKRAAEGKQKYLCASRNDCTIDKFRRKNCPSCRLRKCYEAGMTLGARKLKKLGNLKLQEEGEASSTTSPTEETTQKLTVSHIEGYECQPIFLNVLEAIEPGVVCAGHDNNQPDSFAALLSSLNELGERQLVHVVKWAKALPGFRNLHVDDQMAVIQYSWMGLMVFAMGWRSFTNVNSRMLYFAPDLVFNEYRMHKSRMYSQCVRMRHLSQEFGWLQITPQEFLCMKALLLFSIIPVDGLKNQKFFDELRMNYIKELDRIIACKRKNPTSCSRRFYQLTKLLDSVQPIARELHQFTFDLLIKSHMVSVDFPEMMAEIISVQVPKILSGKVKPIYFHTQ
SMILES,Potency [1],Potency [2],Potency [3],Potency [4],Potency [5],Potency [6],Potency [7],Potency [8],Potency [9],Potency [10],Potency [11],Potency [12],Potency [13],Potency [14],Potency (Aromatase (Homo sapiens)),Potency [15],Potency [16],outcome [17],Potency [18]
CC(Cc1ccc2c(c1)OCO2)NO (stereo not drawn),inactive,inactive,inactive,inactive,inactive,inactive,inactive,inactive,inactive,inactive,inactive,inactive,inactive,inactive,inactive,–,–,–,–
CCCCn1cc[n+](C)c1.[Cl][Fe-]([Cl])([Cl])[Cl],inactive,inactive,–,inactive,inactive,–,inactive,inactive,–,inactive,–,–,–,inactive,inactive,inactive,–,–,–
c1ccc2nc(N3CCNCC3)ccc2c1,inactive,–,–,inactive,inactive,–,–,inactive,inactive,–,inactive,–,–,–,–,29.8 µM (active),–,–,–
Cc1c([N+](=O)[O-])c(C)c([N+](=O)[O-])c(C(C)(C)C)c1[N+](=O)[O-],inactive,68.6 µM (active),–,inactive,inactive,–,–,inactive,–,inactive,inactive,inactive,inactive,inactive,–,68.6 µM (active),–,–,–
CNN,inactive,inactive,inactive,inactive,inactive,inactive,inactive,inactive,–,inactive,–,–,–,inactive,inactive,–,–,–,–
CC(=O)C(Cl)C(=O)N(C)C (stereo not drawn),inactive,24.3 µM (active),61.1 µM (active),inactive,inactive,inactive,–,inactive,inactive,inactive,inactive,inactive,inactive,inactive,inactive,–,–,–,–
O=C(N[C@@H]1N=C(c2ccccc2F)c2cccc3c2N(CC3)C1=O)c1cc2ccccc2[nH]1,inactive,inactive,21.1 µM (active),inactive,inactive,inactive,–,inactive,–,–,–,–,–,–,–,–,–,–,–
BrCC(Br)(Br)Br,–,–,–,–,–,–,–,–,–,–,–,–,–,–,–,–,inactive,inactive,–
CCCCCCC[CH2][Sn]([Cl])([Cl])[CH2]CCCCCCC,–,inactive,inactive,inactive,inactive,–,54.4 µM (active),inactive,–,24.5 µM (active),–,–,–,inactive,–,inactive,21.9 µM (active),–,inactive
O.O.O.O.O.O.O.O=S(=O)([O-])[O-].[Co+2],–,inactive,inactive,inactive,inactive,inactive,–,–,–,–,–,–,–,inactive,inactive,inactive,–,–,–
Cc1ccc(C)c2ccccc12,–,inactive,inactive,inactive,inactive,inactive,inactive,inactive,–,inactive,–,–,–,inactive,inactive,inactive,inactive,inactive,inactive
CC1CN1 (stereo not drawn),inactive,–,–,inactive,inactive,inactive,–,inactive,inactive,inactive,inactive,inactive,inactive,inactive,inactive,–,–,–,–
Nc1nc(N)nc(Cl)n1,–,inactive,inactive,inactive,inactive,–,inactive,inactive,inactive,inactive,inactive,inactive,inactive,inactive,inactive,inactive,–,–,–
COC(=O)N(OC)c1ccccc1COc1ccn(-c2ccc(Cl)cc2)n1,–,0.243 µM (active),0.217 µM (active),0.871 µM (active),1.72 µM (active),–,0.137 µM (active),–,–,–,0.275 µM [inconclusive] (active),–,–,–,61.1 µM (active),0.193 µM (active),–,–,–
O=Cc1ccccc1,–,inactive,inactive,inactive,inactive,–,inactive,inactive,–,inactive,–,–,–,inactive,–,inactive,–,–,–
